FID counter: compounds displacing fluorescent DNA intercalator, primary screen, artefact control for HCV NS3 helicase inhibitor project, biochemical, FID fluorescence. DNA fluorescent intercalator displacement. inhibition, % at 7.9 µM. 290,000 compounds, 0.17% hits; in the data active = inhibition above about 37%;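 note: 0% = vehicle and 100% = reference compound; higher means more ethidium bromide displaced from hairpin DNA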
M18AAP inhibitor: PfM18AAP inhibitors, malaria aminopeptidase, primary screen, biochemical, QFRET, recombinant enzyme | M18 aspartyl aminopeptidase (Plasmodium falciparum 3D7) | H-Glu-NHMec fluorogenic cleavage | AID 1822, 2009 | inhibition, % at 7.35 µM | 290,000 compounds, 1.2% hits;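 active = inhibition above the campaign mean inhibition over all tested compounds plus 3 SD, cut at about 28% in these data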;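 note: 0% = plate median of test compound wells and 100% = 2 mM ZnCl2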
Kir21 inh: inhibitors of mouse Kir2.1 inward-rectifier potassium channel | Inward rectifier potassium channel 2 (Mus musculus), P35561 | HEK293-Kir2.1, FluxOR thallium flux fluorescence; active compounds read low | B-score at 10 µM | 310,000 compounds, 0.85% hits;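 active = fluorescence ratio B-score at or below minus 3 SD of library scores, with starting-brightness B-score within 2 SD, cut at about -4.2 in these data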;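 note: channel flux triggered by added potassium and thallium sulfate stimulus; B-score of peak minus minimum fluorescence over baseline after thallium stimulus; more negative B-score means stronger Kir2.1 block with less thallium influx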
Rce1 inhib: yeast Rce1p protease inhibitors, primary screen, biochemical, fluorescence, cell-free homogeneous; CAAX prenyl protease 2 (Saccharomyces cerevisiae (strain ATCC 204508 / S288c)), Q03530; yeast membranes, quenched prenylated peptide cleavage fluorescence; calls only; 290,000 compounds, 0.27% hits; AID 2563, 2010;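 active = fall in fluorescence gain of 50% or more versus controls, with final raw signal at or below 3038400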;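 note: plate controls were neutral control wells for no effect and wells lacking membranes for full effect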
Target sequence (Q03530 whole entry, looked up): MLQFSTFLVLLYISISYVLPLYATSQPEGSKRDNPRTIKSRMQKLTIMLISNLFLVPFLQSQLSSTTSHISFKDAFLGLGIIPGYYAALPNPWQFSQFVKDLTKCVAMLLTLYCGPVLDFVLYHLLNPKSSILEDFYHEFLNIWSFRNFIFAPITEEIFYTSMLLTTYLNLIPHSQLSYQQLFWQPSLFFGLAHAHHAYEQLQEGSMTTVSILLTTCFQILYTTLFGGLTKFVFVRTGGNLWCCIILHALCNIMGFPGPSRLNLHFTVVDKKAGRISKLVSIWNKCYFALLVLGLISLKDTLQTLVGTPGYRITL
An asterisk follows results filed as active; i = inactive; nt = not tested or not shown; + = active, no number. A selection: hits, their analogues and other compounds. The true share with any hit is near 2.3%.

SMILES	FID counter	M18AAP inhibitor	Kir21 inh	Rce1 inhib
COCCN(C(=O)CSc1nnc(-c2cccs2)n1N)c1c(N)n(Cc2ccccc2)c(=O)[nH]c1=O	-12	1	0.09	i
CCCCC1CCC(C(=O)OC(C)C(=O)Nc2ccc(NC(C)=O)cc2)CC1 (configuration not stated)	-29	2	-0.76	i
O=C(c1nnsc1S(=O)(=O)c1ccc(Cl)cc1)N1CCOCC1	6	-34	-1.7	i
O=C(Nc1ccc(Cl)cc1Cl)c1ccc2ncsc2c1	-16	6	-0.03	i
O=C1/C(=C/c2ccccc2Cl)SC(=S)N1CCCC(=O)N(CCO)c1ccccc1	-34	0	-0.4	i
Cc1ccc(C(=O)c2coc3ccc(O)c(CN4CCN(C)CC4)c23)cc1	21	3	-4.6*	i
CCCCN(C(=O)c1ccc(OC)c([N+](=O)[O-])c1)c1c(N)n(CCC)c(=O)[nH]c1=O	-9	4	-0.91	i
CCOC(=O)c1c(/N=C/C2=C(O)CCCC2=O)sc(C)c1C	-3	24	0.63	i
CC(=O)Nc1ccc(NC(=O)C(C)OC(=O)/C=C/c2ccc3c(c2)OCO3)cc1 (configuration not stated)	nt	nt	0.16	i
COc1ccc(N2C(=O)[C@@H]3[C@H](C2=O)[C@H](C(=O)c2ccc(OC(C)=O)cc2)N2N=CC=C[C@@H]32)cc1	-2	4	-4.8*	i
COCCCNCCCCOc1c(Cl)cc(C)cc1Br	33	-1	-6*	i
CCCc1cc(=O)[nH]c(SCC(=O)c2cc(C)n(C3CC3)c2C)n1	-27	7	-4.5*	i
COc1ccc(OC)c(N(CC(=O)NCCSCc2ccc(C)cc2)S(C)(=O)=O)c1	-38	-5	0.1	i
O=C(COc1cccc2ccccc12)NNC(=O)CSCCO	-2	31*	-0.9	i
CCCCc1cc(=O)oc2cc(OCC(=O)N3CCC(C(N)=O)CC3)ccc12	-27	0	-0.28	i
Cc1ccccc1/C=N/Nc1nc2ccccc2c(=O)n1O	-5	31*	0.37	nt
CC1=C(Nc2ccc(C(=O)O)cc2)C(=O)c2ccccc2C1=O	-2	-4	-0.82	i
CCN(C(=O)c1ccc(Cl)cc1[N+](=O)[O-])c1ccccc1C	-6	-1	-5*	i
CCOc1ccc(-c2nc(CCl)cs2)cc1OC	-1	-9	2.8	+
O=C(NNS(=O)(=O)c1ccc([N+](=O)[O-])cc1)c1ccncc1	-3	9	-0.01	i
O=C(COc1ccc(S(=O)(=O)NCc2ccccc2)cc1Cl)NCc1ccccn1	-26	9	-1.4	i
Cc1ccc(OCCC(=O)OCC(=O)Nc2ccc3c(c2)OCCO3)cc1	nt	nt	-0.18	i
COc1cc(Cl)c(C)cc1NC(=O)CNC(C)c1ccccc1OC (configuration not stated)	7	0	-4.2*	i
CCN1CCN(C2=C(NS(=O)(=O)c3ccc(C)cc3)C(=O)c3ccccc3C2=O)CC1	8	31*	0.3	i
Nc1cccc2c(=O)c3ccccc3[nH]c12	-6	29*	-1.2	i
SMILES	FID counter	M18AAP inhibitor	Kir21 inh	Rce1 inhib
NC(=O)c1ccc(SCC(=O)OCC(=O)N2CCN(C(=O)c3ccco3)CC2)c([N+](=O)[O-])c1	nt	nt	1	nt
Cc1ccc2nc(CCc3nc4ccc(C)cc4[nH]3)[nH]c2c1	9	-5	-4.4*	i
COc1ccc2[nH]c(=O)c(CN(C(=O)c3cccnc3)c3ccc(C)cc3C)cc2c1	-34	-1	1.4	i
Cc1ccc(C)c(/C=N/n2cc(-c3ccccc3)[nH]c2=S)c1	-9	29*	-1.3	i
Clc1cccc2c1Sc1ccccc1CC2N1CCNCC1 (configuration not stated)	35	6	-9.7*	i
COc1ccc(/C=N/Nc2nccnc2Cl)c(OC)c1	-5	5	0.05	i
Cc1c(CCC(=O)NCCCn2ccnc2)c(=O)oc2c(C)c3occ(C(C)(C)C)c3cc12	38*	3	-3.7	i
CCOC(=O)c1c(C)[nH]c(C2=NNC(=NC3CC3)SC2)c1C	-19	44*	-1.7	nt
Cc1cc(N/N=C/c2ccccc2O)c2ccccc2n1	23	-3	0.9	i
CN(C)CCCN(C(=O)c1ccc(S(=O)(=O)N2CCc3ccccc3C2)cc1)c1nc2ccc(F)cc2s1	41*	2	1.5	i
Cc1ccc(NC2=C/C(=N/S(=O)(=O)c3cccs3)c3ccccc3C2=O)cc1C	0	-5	0.68	i
Cn1ccc(C(=O)Nc2sc3c(c2C(N)=O)CCCCC3)n1	0	38*	1.4	nt
CCOc1cc(C)c(Cl)cc1S(=O)(=O)NCc1ccc2c(c1)OCO2	-22	1	-6.6*	i
COc1cccc(C2CC(c3cccs3)=NN2C(=O)CSc2nc3c(cnn3-c3ccc(F)cc3)c(=O)[nH]2)c1OC (configuration not stated)	3	11	1.4	+
CN1CCN(CC#CCn2c3ccccc3c3ccccc32)CC1	34	-5	-7.1*	i
Cc1cccc(C(=O)NNC(=O)C2CC2)c1	-3	0	-2.7	nt
CCCCCCOc1ccc(N2C(=O)CC(SC(=NCC)NCC)C2=O)cc1 (configuration not stated)	-4	-12	0.86	i
COc1ccccc1-c1nnc2sc(-c3ccc(N(C)C)cc3)nn12	-10	0	0.02	+
CC(C)=CCc1c(O)c(CC=C(C)C)c2c(c1O)C(=O)CC(c1ccc(O)cc1)O2 (configuration not stated)	-17	13	-0.37	i
C=Cc1ncc(OC)c2c1[nH]c1ccccc12	nt	nt	-1.3	i
CCCCc1ccc(N/C(N)=N/c2nc(C)cc(C)n2)cc1	16	2	-5.2*	i
O=C(CCc1ccncc1)N1CCCC(Nc2ccc(F)c(F)c2)C1 (configuration not stated)	-9	5	-0.72	i
CCOC(=O)c1c(CSC(=N)N)n(-c2ccc(C)cc2)c2cc(Br)c(OC(C)=O)cc12	5	1	-15*	i
CN(C)CCOc1ccc2c(c1)Sc1ccccc1CC2=O	6	-1	-5.2*	i
O=C(N/N=C/c1coc2ccc(Cl)cc2c1=O)c1cc(O)cc(O)c1	-12	26	-0.9	i
O=C1NC(=O)C(Cc2c[nH]c3ccccc23)N1 (configuration not stated)	0	-10	1.3	i
CCN1C(=NCc2cccc(Cl)c2)N[C@@H](c2cccc(F)c2)C(C(=O)OC)=C1C	24	-5	-4.5*	i
COc1ccc(CCNC(=O)Cn2nnc(C(=O)Nc3cccc(C)c3C)c2N)cc1OC	-29	-1	0.67	i
O=C(O)C1CCc2sc3[nH]c(=S)n(-c4ccccc4)c(=O)c3c21 (configuration not stated)	-11	31*	1.5	i
